# TDP43 rescue = qHTS of TDP-43 Inhibitors; TDP-43 expressing yeast growth rescue, BacTiter-Glo, 24 h; Potency, µM (doses to about 46.1 µM), for the others: at the top dose growth rescue (activation), usual class: activators; 1.8% of 410,000 active; note: % of control where 0% means no effect; nearly all actives have a fitted effect of over 50% in size
#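 Luminescence from BacTiter-Glo reports growth of TDP-43-expressing yeast after 24 hr at 30 deg C with compound. Cells were raffinose-pregrown to mid-log, then seeded in galactose medium at OD600=0.02.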
# FUS suppressor = qHTS for Suppressors of FUS Proteinopathy: Primary screen using FUS-linked yeast assay; S. cerevisiae FUS-expressing, growth rescue, OD600, 24 h; 0.24% of 390,000 active; Potency, µM (highest dose often 76.6 µM), hits mostly activators; AID 1347120, 2019;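 note: plate controls were DMSO vehicle for no effect and reference control for full effect; nearly all actives have a fitted effect of over 55% in size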
#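 FUS-expressing yeast, raffinose-pregrown, induced in 2% galactose minimal medium at OD 0.005; compounds in a dilution series, 24hr at 30C. Growth restoration read as absorbance at 600 nm. CP55940 positive control, DMSO negative.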
# Mito fusion yeast = qHTS Assay for Small Molecule Inhibitors of Mitochondrial Division or Activators of Mitochondrial Fusion | S. cerevisiae fusion-defective mutant growth rescue, CellTiterGlo 48 h | Potency, µM (series often up to 46.1 µM), for inactives: at the highest dose growth rescue (activation), hits mostly activators | 0.23% of 320,000 active | AID 485298, 2010; note: % of control where 0% means no effect; nearly all actives have a fitted effect of over 45% in size
#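 Yeast fusion mutant, YPEG (non-fermentable carbon), compound, 48 h at 37C non-permissive; CellTiterGlo added, 10 min RT, luminescence read. Rescued growth = division inhibition.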
# Abeta rescue = qHTS for compounds that reverse cellular toxicity of Amyloid beta (A-beta) peptide in yeast: Primary Screen; yeast expressing A-beta42, growth rescue, OD600, 48 h; response scale: 0% DMSO, 100% iron-clioquinol control; Potency, µM (titrated, usually from 46.1 µM), usual class: activators; 0.063% of 410,000 active; AID 1347071, 2019; note: nearly all actives have a fitted effect of over 55% in size
#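 Growth rescue measured by 600 nm absorbance after 48 h yeast culture at 30 C with compound. Values normalized between DMSO and an equimolar ferric chloride plus clioquinol control.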
# aSyn yeast inh = qHTS of alpha-syn Inhibitors; Yeast expressing alpha-synuclein, growth rescue, BacTiter-Glo, 24 h; Potency, µM (doses to about 46.1 µM), for the others: at the highest dose growth rescue (activation), most hits filed as activators; 0.14% of 370,000 active; AID 652106, 2013; note: % of control where 0% means no effect; nearly all actives have a fitted effect of over 65% in size
#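 Rescue of yeast growth: cells expressing toxic alpha-synuclein, induced in galactose at OD600 0.02, incubated with compound 24 h at 30 C. ATP luminescence quantified growth; inhibitors of toxicity appear as activators.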
# * = called active by the depositor; i = inactive; u = inconclusive; x = not tested or not shown; ! = not confirmed by another sample; [ ] = remark or other dose. This is a sample that favours compounds with a hit; in the whole collection about 2.2% have one here. Calls come from the whole dose curve; as a rule, active = well fitted curve in the direction sought with a large enough effect; inconclusive = small, poorly fitted or top-dose-only effect, or another doubt; inactive = no such curve, though single readings can be large; an effect the other way counts as inactive or inconclusive. Potency is the fitted concentration of half-maximal effect.
SMILES,TDP43 rescue,FUS suppressor,Mito fusion yeast,Abeta rescue,aSyn yeast inh
CC(=O)Nc1c(C)nn(-c2ccccc2)c1N1CCC(C(=O)Nc2ccc(F)cc2Cl)CC1,0.0%,i,x,i,x
COc1ccc(OC)c(/C=C/C(=O)N2CCCc3ccccc32)c1,u,i,27.0%,i,12.4%
Cc1ccc(/C=C/C(=O)c2ccc(O)cc2)cc1,2.7%,u,21.3%,i,-6.5%
Cc1cccc(C2NC(=O)c3ccccc3O2)c1 (stereo not drawn),14.1µM*,i,-0.4%,i,7.4%
COc1ccccc1N=c1scc(-c2ccc(S(=O)(=O)N3CCCC3)cc2)n1C,15.6%,i,x,i,x
CCc1nn(CCCC(=O)NCc2ccc(OC(C)C)cc2)c(=O)c2cc3occc3n12,7.0%,31.6µM*!,16.5%,i,-3.4%
O=C(O)CN1C(=O)/C(=C\c2cccc(OCc3ccc(Cl)cc3)c2)SC1=S,u,i,2.0%,u,14.0%
CN(C(=O)C1Cc2c(-c3ccc(Cl)cc3)ccnc2O1)c1ccccc1 (stereo not drawn),22.4µM*,i,x,i,-2.0%
O=C(/C=C/c1ccc(F)cc1)c1ccccc1Br,15.8µM*,x,9.6%,i,u
COc1cccc2cc(-c3nc(-c4ccccc4)c(C)s3)c(=O)oc12,x,x,x,x,-7.5%
CC(C)CC(=O)Nc1ccc2nc(SCC(=O)N3CCOCC3)sc2c1,4.9%,i,x,i,x
COc1cccc(N2CCN(C(=O)CCc3c(C)nc4c(c3C)c(=O)n(C)c(=O)n4C)CC2)c1,-5.4%,i,x,i,x
CN(C(=O)CSc1cn(CC(=O)N2CCCC2)c2ccccc12)c1ccccc1,15.2%,i,x,i,x
Cn1nc(C(=O)NCc2ccccc2Cl)c2c1-c1ccccc1SC2,6.3%,i,x,i,x
C[C@H](CO)N1C[C@H](C)[C@@H](CN(C)C(=O)Nc2ccc3c(c2)OCO3)Oc2ccc(NC(=O)Cc3ccccc3)cc2C1=O,0.9%,i,x,i,7.6%
Cc1ccc(/C=C/C(=O)OCn2nnc3ccccc3c2=O)o1,17.8µM*,i,17.9%,i,u
O=C(O)CC(NC(=O)C12CC3CC(CC(C3)C1)C2)c1cc([N+](=O)[O-])ccc1Cl (stereo not drawn),20.9%[9.22 µM],i,3.55µM*,i,3.6%
COc1ccccc1NC(=O)Cn1nc(-c2ccc(Cl)cc2)c2ccccc2c1=O,28.1%,i,14.1%,i,15.3%
O=C(OC12CCCN(C1)/C(=C/c1ccncc1)C2)c1cccc(F)c1 (stereo not drawn),x,i,x,x,x
CCCCNC(=O)c1nn(C)c2c1CSc1ccccc1-2,35.5µM*,i,x,i,x
COc1ccc(N(C(=O)c2snc(C(N)=O)c2N)C(C(=O)NCc2ccc(F)cc2)c2ccc(O)cc2)cc1 (stereo not drawn),-8.4%,28.2µM*,-3.7%,i,-1.4%
Cn1c(SCC(=O)Nc2ccc(C(=O)O)cc2)nc2scc(-c3ccccc3Cl)c2c1=O,-1.3%,35.5µM*,x,i,x
CCCCNc1c(-c2cccc(-c3ccc(OC)cc3)c2)nc2ccc(C)cn12,-92.9%,i,-17.1%,i,-71.8%
CS(=O)(=O)N1CCN(Cc2cc3nc(-c4cccc5[nH]ncc45)nc(N4CCOCC4)c3s2)CC1,x,x,x,x,-1.1%[92.2 µM]
NNc1nc(-c2ccccc2)nc2sc3c(c12)CCCC3,-3.5%,i,12.1%,i,-4.2%
SMILES,TDP43 rescue,FUS suppressor,Mito fusion yeast,Abeta rescue,aSyn yeast inh
CCc1ccccc1CC1CN(Cc2ccccc2)Cc2ccccc2N1c1ccc(OC)cc1 (stereo not drawn),-4.6%,i,x,i,-23.5%
COc1ccc(C(=O)NCCc2csc(-c3ccc(Cl)cc3)n2)c(OC)c1,20µM*,u,x,i,x
O=C(NC(=S)Nc1ccc(F)cc1)C1CCCCC1,21.9%,i,-2.7%,5.01µM*,-6.0%
CCOc1cc(N2CCOCC2)c(OCC)cc1NC(=O)COC(=O)CCOc1ccc(C(C)(C)C)cc1,22.4µM*,i,-4.1%,i,22.2%
COC(=O)c1cc(C(=O)OCC(=O)Nc2ccccc2OC(F)F)cc([N+](=O)[O-])c1,22.4µM*,i,4.3%,i,15.0%
CC1=C(C(=O)N2CCOCC2)CC(CC(=O)NC2CC2)C(=O)N1Cc1ccc(C(C)(C)C)cc1 (stereo not drawn),0.6%,i,x,i,-3.2%
Cc1cc(S(=O)(=O)Nc2cccnc2)c(C)s1,-5.7%,i,1.0%,i,-4.4%
CC(C)(C)OC(=O)N1CCC(CC2CC(c3ccccc3)=NO2)(C(=O)O)CC1 (stereo not drawn),22.4µM*,i,x,i,10.7%
Cn1nc(-c2ccc(OCC(=O)Nc3ccc(Cl)cc3)cc2)c2ccccc2c1=O,0.0%,i,x,i,x
O=C(/C=C/c1c(F)cccc1Cl)c1ccc(O)cc1,7.94µM*,i,3.2%,u,u
CCc1ccc(N=c2c([N+](=O)[O-])nn(-c3ccccc3)n2O)cc1,12.6µM*,i,17.8µM*,u,17.7%
CC(C)c1nnc(NC(=O)c2nc(S(=O)(=O)Cc3ccc(F)cc3)ncc2Cl)s1,7.6%,i,-32.5%,i,12.4%
O=C(Cc1ccccc1F)c1ccc(O)cc1O,20.7%[9.22 µM],i,14.1%,u,-6.3%
COc1cc(C(=O)Nc2ccc3oc(-c4ccc(C)c(Br)c4)nc3c2)cc(OC)c1OC,10µM*,i,x,i,x
COc1cccc(CNC(=O)COc2ccc(C(=O)c3ccccc3)cc2)c1,35.5µM*,i,-59.0%,u,-48.0%
COc1cccc(C(=O)Nc2cccc(-c3ccccc3)c2)c1,17.8µM*,i,7.3%,i,-0.7%
COc1cc(C#Cc2c(-c3cncn3C)n(C)c3ccc(-c4ccc5cc[nH]c5c4)cc23)cc(OC)c1,20µM*,u,x,i,-0.1%
Cc1ccc(CN(Cc2cc3cc(C)ccc3[nH]c2=O)Cc2nnnn2Cc2ccccc2)cc1,x,x,x,x,-0.2%
Cc1cc2c(cc3c(SCc4ccc(Cl)cc4)nncn32)o1,u,i,x,i,x
Cc1cccc(Nc2ncccc2C(=O)NCc2cccs2)c1C,7.94µM*,i,8.7%,i,-6.6%
Cc1cccc(C)c1OCc1cc(=O)n2c3c(sc2n1)CCCC3,35.5µM*,i,x,i,x
CCOc1cccc(/C=C/c2ccc3cccc(O)c3n2)c1OC,19.7%,i,1.6%,i,9.6%
Fc1ccccc1CSc1nnc(-c2cccnc2)o1,u,i,-3.7%,i,-2.0%
Cc1cccc(Nc2nc3ccccc3s2)c1C,11.2µM*,i,0.3%,u,-7.1%
COc1cc(NC(=O)c2csc(-c3ccncc3)n2)cc(C(=O)Nc2cccc(C(F)(F)F)c2)c1,20µM*,u,-5.8%,i,0.6%
COc1ccc2c(c1)[nH]c1c(Cl)ncnc12,11.2µM*,i,-1.3%,i,u
